# Results: article PMC5540273 (PLoS ONE, 2017)
# Tests used:
# Details in all cases: concentration: 1 μM, replicates: in singlicate; n = 1
# ULK3 = tested on: ULK3
# VEGFR2 = tested on: T1, VEGFR2
# T1 construct: gene KDR
# VPS34 = tested on: T2, VPS34
# T2 construct: gene PIK3C3
# VRK2 = tested on: VRK2
# WEE1 = tested on: WEE1
# WEE2 = tested on: WEE2
# WNK1 = tested on: WNK1
# WNK2 = tested on: WNK2
# WNK3 = tested on: WNK3
# WNK4 = tested on: WNK4
# YANK1 = tested on: T3, YANK1
# T3 construct: gene STK32A
# YANK2 = tested on: T4, YANK2
# T4 construct: gene STK32B
# YANK3 = tested on: T5, YANK3
# T5 construct: gene STK32C
# YES = tested on: T6, YES
# T6 construct: gene YES1
# YSK1 = tested on: T7, YSK1
# T7 construct: gene STK25
# YSK4 = tested on: T8, YSK4
# T8 construct: gene MAP3K19
# ZAK = tested on: ZAK
# ZAP70 = tested on: ZAP70
# p38-alpha = tested on: T9, p38-alpha
# T9 construct: gene MAPK14
# p38-beta = tested on: T10, p38-beta
# T10 construct: gene MAPK11
# 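Further: KINOMEscan kinase panel screen.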
SMILES,%Inh (ULK3) [%],%Inh (VEGFR2) [%],%Inh (VPS34) [%],%Inh (VRK2) [%],%Inh (WEE1) [%],%Inh (WEE2) [%],%Inh (WNK1) [%],%Inh (WNK2) [%],%Inh (WNK3) [%],%Inh (WNK4) [%],%Inh (YANK1) [%],%Inh (YANK2) [%],%Inh (YANK3) [%],%Inh (YES) [%],%Inh (YSK1) [%],%Inh (YSK4) [%],%Inh (ZAK) [%],%Inh (ZAP70) [%],%Inh (p38-alpha) [%],%Inh (p38-beta) [%]
COC(=O)c1c(-c2ccccc2)c2cc(Br)ccc2c(=O)n1Cc1ccc(S(C)(=O)=O)cc1,13,0,0,0,0,16,0,13,0,0,0,6,36,0,4,13,32,0,17,9
COC(=O)c1c(-c2ccccc2)c2cc(C)ccc2c(=O)n1Cc1ccccc1,0,0,0,0,0,6,0,0,0,0,0,0,17,0,0,0,25,0,8,0
O=C(Nc1n[nH]c2nc(-c3ccccc3)c(Cl)cc12)C1CC1 [SB-734909],0,15,0,0,0,0,1,0,7,0,17,0,0,0,0,85,14,10,24,39
O=C(Nc1n[nH]c2cc(-c3ccccc3F)ccc12)C1CC1 [SB-733371],33,4,0,0,5,0,0,0,0,6,0,0,0,0,0,87,0,0,4,9
Nc1ncnc2c1ncn2-c1cccc(F)c1 [SKF-97560],21,6,4,29,0,0,3,73,0,54,17,0,0,16,0,40,26,21,0,0
CCn1c(-c2nonc2N)nc2ccccc21 [SB-693162/GW549034],20,40,2,0,0,0,0,39,0,6,46,0,0,0,0,87,0,0,23,1
O=c1cc(N2CCOCC2)nc2n(Cc3ccc(F)c(Cl)c3)ccn12 [GSK2297099],8,4,95.2,0,2,3,8,4,5,6,1,11,0,11,18,6,5,0,0,0
Nc1n[nH]c2nnc(-c3ccccc3)c(-c3ccccc3)c12 [GW554060],16,0,0,18,44,9,3,41,18,14,7,0,26,17,0,16,5,0,0,0
COc1cccc(-n2cnc3c(N)ncnc32)c1 [SKF-97416],27,15,45,8,2,0,7,0,38,43,4,0,1,0,0,45,42,25,0,22
Cc1cccc(-c2nc(Nc3ccc4c(cnn4C)c3)c3ccccc3n2)n1 [GW876731],0,0,56,15,0,0,18,7,21,0,0,0,32,0,0,42,0,14,10,7
Nc1nc(N)c2nc(-c3ccccc3)[nH]c2n1 [SKF-12778],30,0,0,5,8,0,9,9,11,17,0,1,13,11,0,68,22,14,0,7
Cc1c(Cn2c(C)nn3c(=O)cc(N4CCO[C@H](C)C4)nc23)cccc1C(F)(F)F [GSK2373690],21,0,59,0,5,5,11,4,20,0,11,18,8,10,6,33,9,0,0,0
C[C@@H]1CC[C@H](C(=O)NC2CCCCC2)CN1c1cc(-c2ccc3c(N)n[nH]c3c2)nc(N)n1 [GSK2291363],11,8,31,0,34,26,16,4,21,0,6,3,26,21,24,27,9,0,36,0
CCC(=O)c1c(-c2ccccc2)c2cc(Cl)ccc2c(=O)n1Cc1cc(S(C)(=O)=O)n(CC(F)F)n1,0,0,0,0,0,0,0,0,0,0,0,8,0,0,0,0,0,11,10,2
Nc1n[nH]c2ncc(-c3ccccc3)cc12 [SB-517081],14,16,0,11,17,2,12,0,27,35,9,0,23,20,8,52,25,0,13,0
Cc1nn2c(=O)cc(N3CCOCC3)nc2n1Cc1cccc(Cl)c1Cl [GSK2342769],11,0,95.4,0,1,9,0,3,13,0,0,0,22,13,0,32,9,0,0,0
COc1cccc(C2=C(N(C)c3ccccc3)C(=O)NC2=O)c1 [SB-334865],12,1,0,10,4,0,8,0,20,15,0,0,2,21,8,37,20,0,14,0
CCC(=O)c1c(-c2ccccc2)c2cc(Cl)ccc2c(=O)n1Cc1cc(C(=O)NC2CC2)n(C)n1,2,0,20,0,0,0,0,0,0,22,0,9,20,0,4,0,23,0,16,0
CCc1nc(-c2cccc(C)c2)c(-c2ccncc2)s1,12,0,0,0,0,0,0,0,0,0,36,16,0,7,0,8,0,0,72,52
